From PubChem BioAssay (NCI) come the findings set out here.

Compounds without any hit were thinned out: in the full panel of roughly 83,000, 20% have a hit.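 Single-concentration screen, 48 h exposure, 96-well plates. Endpoint: percent growth. Below 10 = active.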 Unmarked numbers belong to inactive results. Activity calls are given as the source filed them.

What all share (test): NCI-60 one-dose screen, 48 h (100 = growth as untreated, 0 = no growth, -100 = all killed)
One test deals with NCI-H23 lung. To be noted: 10 µM unless noted.
The subject of another test is NCI-H226 lung. To be noted: 10 µM unless noted.
For a further test, the system named is NCI-H322M lung. The conditions noted are these: 10 µM unless noted.
A further test concerns HOP-62 NSCLC. The conditions noted are these: 10 µM unless noted.
In the next test the test system is NCI-H460 lung. The conditions noted are these: 10 µM unless noted.
Another test concerns HOP-92 NSCLC. The conditions noted are these: 10 µM unless noted.
The next test relates to NCI-H522 lung. To be noted: 10 µM unless noted.
A further test relates to A549/ATCC NSCLC. To be noted: 10 µM unless noted.
Another test has as its system 786-0 renal. The conditions noted are these: 10 µM unless noted.
The subject of the next test is COLO 205 colon. The conditions noted are these: 10 µM unless noted.
In another test the test system is DU-145 prostate. To be noted: 10 µM unless noted.
Another test concerns K-562 leukemia. The conditions noted are these: 10 µM unless noted.
The next test deals with MALME-3M melanoma. To be noted: 10 µM unless noted.
A further test deals with MDA-MB-231 breast. The conditions noted are these: 10 µM unless noted.
For the next test, the system named is RXF 393 renal. The conditions noted are these: 10 µM unless noted.
A further test has as its system SF-268 CNS. To be noted: 10 µM unless noted.
The test system of another test is SF-295 CNS. To be noted: 10 µM unless noted.
The subject of a further test is SF-539 CNS. To be noted: 10 µM unless noted.
For another test, the system named is UACC-257 melanoma. To be noted: 10 µM.
The next test relates to M14 melanoma. The conditions noted are these: 10 µM unless noted.

Take `CCN1C(=O)N(CC)C2SC(N/N=C/c3ccc(OC)cc3)=NC21` (stereo not given): the growth is 24.6% in the test with NCI-H23 lung; 51.2% in the test with NCI-H226 lung; 42.1% in the test with NCI-H322M lung; 48% in the test with HOP-62 NSCLC; 2.55% (active) in the test on NCI-H460 lung; 36.4% in the test with HOP-92 NSCLC. Further, the growth was 17.1% in the test on NCI-H522 lung; 23.9% in the test on A549/ATCC NSCLC; 19.6% in the test on 786-0 renal; 2.66% (active) in the test on COLO 205 colon; 11.2% with DU-145 prostate; 15.7% in the test on K-562 leukemia. Moreover, the growth is 45.8% in the test on MALME-3M melanoma; 23.4% in the test on MDA-MB-231 breast; 19.6% with RXF 393 renal; 49.7% in the test on SF-268 CNS; 8.27% (active) in the test with SF-295 CNS; -8.3% (active) in the test on SF-539 CNS. In addition, the values for the growth in the test with UACC-257 melanoma and in the test on M14 melanoma were 80.4% and 3.93% (active), respectively.

In the case of `O=C1[C@@H]2Cc3c([nH]c4ccccc34)[C@H](c3c(Cl)cccc3Cl)N2C(=O)CN1C1CCN(Cc2ccccc2)CC1`, the growth is 41.7% with NCI-H23 lung; 74.9% in the test on NCI-H226 lung; 77.7% in the test with NCI-H322M lung; 81.3% with HOP-62 NSCLC; 9.15% (active) with NCI-H460 lung; 42.8% in the test with HOP-92 NSCLC. Further, the growth was 63.5% in the test on NCI-H522 lung; 12.7% with A549/ATCC NSCLC; -26.6% (active) in the test on 786-0 renal; 75% with COLO 205 colon; 31.6% in the test with DU-145 prostate; -8.4% (active) in the test with K-562 leukemia. Besides, the growth in the test on MALME-3M melanoma is 44.9%; in the test with MDA-MB-231 breast it was 55.4%; in the test on RXF 393 renal it was 55.9%; in the test with SF-268 CNS, 52.5%; in the test with SF-295 CNS, -79.4% (active); in the test with SF-539 CNS, 70.3%. Besides, the growth in the test with UACC-257 melanoma was 46.4%; in the test on M14 melanoma it was 23.3%.

Regarding `CCNCc1c(-c2cccc(OC(F)(F)F)c2)[nH]c2ccc(N3CCCC3)cc2c1=O`, the growth is 24.9% in the test on NCI-H23 lung; 37.1% in the test on NCI-H226 lung; 30.3% in the test with NCI-H322M lung; 29.2% with HOP-62 NSCLC; 8.9% (active) in the test with NCI-H460 lung; 43.4% in the test on HOP-92 NSCLC. The growth in the test with NCI-H522 lung was 32.5%; in the test on A549/ATCC NSCLC it was 40.2%; in the test with 786-0 renal it was 28.2%; in the test with COLO 205 colon, 17.9%; with DU-145 prostate, 15%; in the test on K-562 leukemia, 6.77% (active). Also, the growth in the test with MALME-3M melanoma is 39.5%; in the test on MDA-MB-231 breast it was 20%; in the test on RXF 393 renal, -9.04% (active); in the test on SF-268 CNS, 45.1%; in the test on SF-295 CNS, 3.08% (active); with SF-539 CNS, 2.73% (active). For the same compound, the growth was 62.2% in the test with UACC-257 melanoma and -0.303% (active) with M14 melanoma.

`Cc1ccc(-c2csc(N/N=C/c3nc4ccccc4n3C3CC3)n2)cc1`: the growth with NCI-H23 lung is 82.9%; with NCI-H226 lung, 64.2%; in the test with NCI-H322M lung, 91.5%; in the test on HOP-62 NSCLC, 74.9%; in the test on NCI-H460 lung it was 84.4%; with HOP-92 NSCLC, 92.8%. The growth is -72.4% (active) with NCI-H522 lung; 41.1% with A549/ATCC NSCLC; 108% in the test on 786-0 renal; 8.64% (active) in the test on COLO 205 colon; 105% in the test with DU-145 prostate; -55.8% (active) in the test on K-562 leukemia. Besides, the growth is -72.9% (active) in the test with MALME-3M melanoma; 80.4% in the test on MDA-MB-231 breast; 71.6% in the test on RXF 393 renal; 80.1% with SF-268 CNS; 96.8% with SF-295 CNS; 66% in the test with SF-539 CNS. Further, the growth in the test on UACC-257 melanoma is 79.7%; in the test on M14 melanoma, 89%.

On to `O=C(O)c1ccc(-n2cc(CNc3ccc(F)cc3)c(-c3ccc(C(F)(F)F)cc3)n2)cc1`, for which the growth in the test on NCI-H23 lung was 93.3%; in the test with NCI-H226 lung it was 88.8%; with NCI-H322M lung it was 89.9%; in the test with HOP-62 NSCLC, 81.3%; in the test on NCI-H460 lung, 84.4%; in the test on HOP-92 NSCLC, 78.3%. The growth is 93.8% with NCI-H522 lung; 74% with A549/ATCC NSCLC; 105% in the test on 786-0 renal; 103% in the test with COLO 205 colon; 98.2% in the test on DU-145 prostate; 58.6% with K-562 leukemia. For the same compound, the growth in the test with MALME-3M melanoma was 97.6%; with MDA-MB-231 breast it was 100%; with RXF 393 renal, 88.2%; with SF-268 CNS, 80.9%; with SF-295 CNS, 63.9%; with SF-539 CNS, 88.8%. The values for the growth with UACC-257 melanoma and in the test on M14 melanoma were 90.9% and 92.6%, respectively.

As for `Brc1cccc(/C=N/Nc2nc(N/N=C/c3cccc(Br)c3)nc(N3CCOCC3)n2)c1`, the growth is 43.1% in the test with NCI-H23 lung; 43.3% in the test with NCI-H226 lung; 52.8% in the test on NCI-H322M lung; 52.3% in the test on HOP-62 NSCLC; 41.2% with NCI-H460 lung; 63.8% with HOP-92 NSCLC. In addition, the growth in the test with NCI-H522 lung was 33.6%; in the test on A549/ATCC NSCLC, 42.6%; in the test with 786-0 renal, 24.5%; in the test on COLO 205 colon it was 23.8%; in the test with DU-145 prostate, 27.3%; with K-562 leukemia, 14.5%. Moreover, the growth with MALME-3M melanoma was -54% (active); with MDA-MB-231 breast, 66.1%; with RXF 393 renal, -68% (active); in the test on SF-268 CNS it was 68.4%; in the test with SF-295 CNS, 29.1%; in the test with SF-539 CNS, 56.4%. The results for the growth in the test with UACC-257 melanoma and in the test with M14 melanoma were 35.9% and 31.7%, respectively.

For the compound `O=C1Nc2ccc(Cl)cc2/C1=C/c1ccc(OCc2ccc(Br)cc2F)cc1`, the growth in the test on NCI-H23 lung is 98.6%; in the test on NCI-H226 lung, 73.5%; in the test with NCI-H322M lung, 99.6%; in the test on HOP-62 NSCLC it was 101%; in the test on NCI-H460 lung, 103%; in the test on HOP-92 NSCLC, 95%. Further, the growth with NCI-H522 lung was 100%; in the test with A549/ATCC NSCLC it was 102%; in the test on 786-0 renal, 102%; with COLO 205 colon, 103%; in the test on DU-145 prostate, 101%; in the test with K-562 leukemia, 91.2%. Besides, the growth in the test with MALME-3M melanoma was 100%; with MDA-MB-231 breast, 94.7%; in the test with RXF 393 renal it was 85.3%; with SF-268 CNS, 98.5%; with SF-295 CNS it was 103%; in the test on SF-539 CNS it was 99.4%. In addition, the growth in the test with UACC-257 melanoma is 101%; with M14 melanoma, 90.1%.

Consider `N#Cc1c(NC(=O)c2ccc(F)c(Cl)c2)sc2c1CCC(=O)C2`, for which the growth in the test with NCI-H23 lung is -7.87% (active); in the test on NCI-H226 lung it was 18.3%; with NCI-H322M lung, 53.6%; with HOP-62 NSCLC, 8.63% (active); in the test on NCI-H460 lung, 4.07% (active); in the test with HOP-92 NSCLC, -37.4% (active). The growth is 3.24% (active) in the test on NCI-H522 lung; 19.4% in the test on A549/ATCC NSCLC; 21.3% in the test on 786-0 renal; -50.2% (active) in the test with COLO 205 colon; 25.8% in the test on DU-145 prostate; 9.06% (active) in the test on K-562 leukemia. The growth was -78.7% (active) in the test on MALME-3M melanoma; -55.7% (active) with MDA-MB-231 breast; -60.5% (active) with RXF 393 renal; 16.3% with SF-268 CNS; -12.2% (active) with SF-295 CNS; -56.2% (active) with SF-539 CNS. Moreover, the figures for the growth with UACC-257 melanoma and with M14 melanoma were 2.11% (active) and -17.8% (active), respectively.
